# Assay outcomes (PubChem)
# ATXN2 expr inh: ATXN2 expression inhibition. HEK-293 ATXN2-luciferase reporter, luminescence, 24 h. Potency, µM (series often up to 57 µM), without a hit: top-dose activity change, negative = inhibition, usual class: inhibitors. 360,000 compounds, 0.72% hits. AID 1745845; note: potency is the fitted concentration of half-maximal effect; % is set by controls: 0 for no effect and ±100 for the full control effect; nearly all actives have a fitted effect of over 55% in size
#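 ATXN2-luciferase reporter cells (luciferase flanked by upstream and downstream ATXN2 gene portions) were treated 24 h at 37 °C with compounds at up to 57 uM. SteadyGlo luminescence gave expression; GF-AFC fluorescence gave viability.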
# DRD3 agonist: agonists of human D3 dopamine receptor | AID 652048 | max activation, % | D3R DiscoveRx beta-arrestin cells, luminescence, 90 min | 410,000 compounds, 0.58% hits; in the data active = max activation above about 30%; note: 0% is about no effect
# Target sequence (P35462 whole entry, looked up): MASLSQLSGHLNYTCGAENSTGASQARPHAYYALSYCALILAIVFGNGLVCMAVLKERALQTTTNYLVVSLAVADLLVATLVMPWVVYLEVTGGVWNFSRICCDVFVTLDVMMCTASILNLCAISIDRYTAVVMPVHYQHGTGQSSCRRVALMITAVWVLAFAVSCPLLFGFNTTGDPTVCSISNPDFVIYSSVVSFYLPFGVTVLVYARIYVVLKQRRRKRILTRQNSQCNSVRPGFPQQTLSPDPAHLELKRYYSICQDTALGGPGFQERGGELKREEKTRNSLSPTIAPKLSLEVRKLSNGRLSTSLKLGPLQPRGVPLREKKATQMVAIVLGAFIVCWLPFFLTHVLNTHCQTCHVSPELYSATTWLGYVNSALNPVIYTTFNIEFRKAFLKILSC
#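 Agonist-mode cell screen: cells plated at 1500/well and incubated overnight at 37 °C, then exposed to library compounds for 90 min at 37 °C. Detection reagent was added for 30–60 min at room temperature, and luminescence was read.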
# TGFb inhibitor: inhibitors of TGF-b signaling | HepG2 CAGA-GFP TGF-b/SMAD3 reporter, GFP fluorescence, 18 h; TGF-beta stimulated, 500 pg/mL final | Potency, µM (titrated, usually from 46.1 µM), for inactives: at the top dose activity, negative = inhibition, hits mostly inhibitors | 410,000 compounds, 1.2% hits | AID 588855; note: potency is the fitted concentration of half-maximal effect; % is set by controls: 0 for no effect and ±100 for the full control effect; nearly all actives have a fitted effect of over 65% in size
#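 Inhibition was scored as loss of TGF-beta-induced (500 pg/mL final, 18 hours, 37 degrees C) GFP in HEPG2 cells carrying a CAGA-GFP reporter, in DMEM with 1% FBS. Well GFP was summed per cell; Activity was normalised to unstimulated and stimulated DMSO wells, then concentration-response fitting.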
# DRD3 antagonist: antagonists of human D3 dopamine receptor | max response, negative = inhibition, % | AID 652054 | 360,000 compounds, 2.5% hits | D3R cells, DiscoveRx beta-arrestin luminescence, antagonist mode; active compounds read low; in the data active = max response below about -50%; inconclusive = no clear call, values can overlap the other calls; note: % is set by controls: 0 for no effect and ±100 for the full control effect
#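 Cells plated overnight at 1500 cells/well, then exposed to library compounds with dopamine controls for 90 minutes at 37 degrees C. DiscoveRx reagent added for 30–60 minutes at room temperature; luminescence read, quantitative HTS format.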
# HepG2 tox: HepG2 cytotoxicity, counter-screen for TGF-b inhibitors; HepG2 CAGA-GFP viability, ATP luminescence, 18 h; Potency, µM (series often up to 46.1 µM), for the others: top-dose activity change, negative = cytotoxicity, most hits filed as cytotoxic; 410,000 compounds, 0.76% hits; note: potency is the fitted concentration of half-maximal effect
#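 CellTiter-Glo luminescence gave cytotoxicity after 18 hours at 37 degrees C. The cells were HepG2 CAGA-GFP in 1% FBS DMEM, stimulated with 500 pg/mL TGF-beta after compound addition. %Activity was normalised to no-cell wells (complete cell-killing) and DMSO (no toxicity), and curves were fitted and classified.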
# ATXN viability: viability counter-screen for ATXN expression inhibitors. Potency, µM (doses to about 56.7 µM), most hits filed as cytotoxic. S2 cells (HEK-293 line with an ATXN2-luciferase reporter) viability, CellTiter-Fluor protease fluorescence, 24 h. AID 651635. 400,000 compounds, 0.49% hits; note: potency is the fitted concentration of half-maximal effect; nearly all actives have a fitted effect of over 40% in size
# An asterisk follows results filed as active; i = inactive; ? = inconclusive; . = no result given; ! = not confirmed by another sample. Most compounds without a hit are left out; they make up all but 4.7% or so of the library. Unless noted, calls come from the whole dose curve; as a rule, active = well fitted curve in the direction sought with a large enough effect; inconclusive = small, poorly fitted or top-dose-only effect, or another doubt; inactive = no such curve, though single readings can be large; an effect the other way counts as inactive or inconclusive.
SMILES,ATXN2 expr inh,DRD3 agonist,TGFb inhibitor,DRD3 antagonist,HepG2 tox,ATXN viability
CN(C)CCNC(=O)c1ccc2c(c1)N(Cc1c(F)cccc1Cl)C(=O)c1ccccc1S2,22µM*,-2,?,.,-67%,i
CCCCCCN1C[C@H](O)[C@@H](n2cc(-c3ccc(F)cc3)nn2)C[C@@H]1c1ccc(Cl)cc1,?,-10,?,-8,-40%,?
COc1cc(CN2CCN(c3ccccc3F)CC2)cc(OC)c1O,9%,43*,?,?,0%,i
C[C@@H]1[C@H](O)[C@@H](C)C=CC=CC=CC=CC=CC=CC=C[C@H](O[C@@H]2O[C@H](C)[C@H](O)[C@H](N)[C@@H]2O)C[C@@H]2O[C@](O)(C[C@@H](O)C[C@@H](O)[C@H](O)CC[C@@H](O)C[C@@H](O)CC(=O)O[C@H]1C)C[C@H](O)[C@@H]2C(=O)O,34%,.,.,.,.,.
CCO[C@@H]1OC(C(=O)NCc2ccccc2)=C[C@H](c2cn(C(C)=O)c3ccccc23)[C@H]1CCCO,-7%,67*,-6%,8,-9%,i
C=CCn1c(=S)[nH]c2cc(C(=O)NCCc3ccc(S(N)(=O)=O)cc3)ccc2c1=O,-7%,1,-4%,0,-30%,i
CN(C)c1ccc(/C=C/c2ccnc3ccc(I)cc23)cc1,.,.,8%,.,-15%,.
COc1ccc(CC(C)N2CCN(c3ccccc3)CC2)cc1OC (stereo unspecified),-17%,-18,-1%,-147*,-20%,i
O=C(CSc1nc(-c2ccccc2)cn1-c1ccccc1)Nc1ccccc1,-18%,3,-23%,.,-3%,?
O=C(NCCc1ccccc1)c1ccc(CSc2nc3ccncc3n2Cc2ccccc2F)cc1,-18%,-21,7.1µM*,.,-19%,?
O=C(COC(=O)c1ccc(C(F)(F)F)cc1)NC(=O)C1CCCCC1,.,.,4%,.,-2%,.
CC(CCc1ccccc1)NC(=O)COC(=O)c1ccc([N+](=O)[O-])cc1 (stereo unspecified),-7%,-8,-3%,6,0%,i
CC(C)NC(=O)C1(C)CSCC(=O)N1C1CCN(Cc2ccccc2)CC1 (stereo unspecified),.,-21,.,-64*,.,.
Cc1[nH]n(-c2ccccc2)c(=O)c1C1(C(F)(F)F)C(=O)N(c2ccccc2)C2=C1C(=O)CC(C)(C)C2 (stereo unspecified),1%,4,2%,-17,0%,i
CCCNC(=O)c1ccc2c(=O)c(O)c(C)[nH]c2c1,14%,33*,2%,21,4%,i
Cc1cccc(C2=NN(c3ccccc3)[C@H](CO)[C@H]2c2ccc(F)cc2)c1,0%,9,20µM*,53,-93%,.
Cn1c2c(c(=O)n(C)c1=O)C(C(F)(F)F)(C(F)(F)F)N=C(c1ccc(Cl)cc1)N2,?,6,1.8µM*,11,-24%,?
CC(C)NC(=O)Nc1cccc2c1O[C@H](CN(C)C(=O)Nc1ccc(C(F)(F)F)cc1)[C@@H](C)CN([C@H](C)CO)C2=O,2%,3,-4%,22,-15%,i
O=C(O)c1cccc(Nc2ccc([N+](=O)[O-])c3nonc23)c1,5%,-14,3%,-57*,6%,16µM*
COc1ccc(OC)c(-c2noc(N3CCN(c4cccc(C(F)(F)F)c4)CC3)n2)c1,-32%,-5,-21%,.,-25%,i
Cc1ccccc1NC(=O)/C(=C\c1cccs1)NC(=O)c1ccccc1,-3%,-8,5%,-54*,-29%,i
Cc1nc2sccn2c(=O)c1CCN1CCC(=C(c2ccc(F)cc2)c2ccc(F)cc2)CC1,-7%,-88,?,-93*,-96%,?
Cc1ccc(C(=O)CC(=O)c2ccccc2C)c(O)c1,2%,11,?,-50*,-23%,.
O=C(NCc1ccccc1)c1cc(C2CCCCN2C(=O)CCc2ccccc2)on1 (stereo unspecified),-10%,-2,-1%,5,-7%,i
Cc1cccc(/C=C2/Sc3ccc(C(=O)NCCN4CCCC4)cc3NC2=O)c1,.,-11,?,-7,-131%,?
SMILES,ATXN2 expr inh,DRD3 agonist,TGFb inhibitor,DRD3 antagonist,HepG2 tox,ATXN viability
CC1(C(=O)Nc2cnc3ccccc3c2)CCN1C(=O)CCc1ccccc1 (stereo unspecified),-14%,54*,-13%,0,-57%,i
Cc1ccc(NC(=O)C2CCC(CNS(=O)(=O)c3cccc4nsnc34)CC2)c(Cl)c1 (stereo unspecified),-9%,10,-6%,.,17%,?
COC(=O)c1c(OCc2ccccn2)cc(=O)n2c1CCN(Cc1ccc3c(c1)CCCN3C)CC2,.,.,.,.,.,i
CCOC(=O)c1oc2ccc(S(=O)(=O)n3nc(-c4ccc(Br)cc4)cc3N)cc2c1C,.,6,-1%,.,-26%,.
COc1cc(S(=O)(=O)N2CCN(Cc3ccc4c(c3)OCO4)CC2)c(C)cc1C,-25%,-6,?,-6,-30%,i
COc1cccc(OCCn2cc(C=O)c3ccccc32)c1,-18%,6,3.5µM*,4,-31%,i
CCc1cc(-c2n[nH]c(C)c2-c2ccc3c(c2)OCCO3)c(O)cc1O,6.1µM*,.,.,.,.,.
O=C(N/N=C/c1ccc(O)c(O)c1)NC12CC3CC(CC(C3)C1)C2,-15%,12,-7%,-9,-34%,i
COc1ccccc1CCC(=O)O,.,.,1%,.,-6%,.
COc1ccccc1N1CCN(C2CCN(S(=O)(=O)c3ccc4ccccc4c3)CC2)CC1,-13%,-8,-24%,-54*,-24%,i
CC(=O)N/N=C/c1c(C)[nH]n(-c2ccccc2)c1=O,-28%,1,-3%,-16,1%,i
NC(N)=N/N=C/c1cc([N+](=O)[O-])ccc1O,-9%,-5,-2%,-10,-1%,?
CC1CC1c1ccc(/C=C(\C#N)C(=O)Nc2cc(Cl)ccc2Cl)o1 (stereo unspecified),-17%,-4,12%,12,-2%,i
COc1cccc(CN2CCC(N(CCc3ccccc3)Cc3ccccc3)CC2)c1OC,-26%,-11,?,-85*,-31%,i
CC(=O)Nc1ccc(S(=O)(=O)NCc2csc(C)n2)cc1,4%,4,2%,8,10%,i
CC(=O)c1cccc(-c2ccnc3c2CC(C(=O)Nc2ccc(Cl)cc2)O3)c1 (stereo unspecified),?,-15,-23%,-61*,-13%,?
COc1cccc(C(=O)Nc2cccc(OCc3cc(=O)n4c5c(sc4n3)CCCC5)c2)c1,12%,6,9%,.,13%,i
CCOc1ccccc1OCCNC1CCCC1,.,-7,1%,-106*,-1%,i
COc1ccc(OC)c(-c2cc(C(=O)Nc3c(C)nn(Cc4ccccc4)c3C)no2)c1,-19%,35*,-24%,23,-18%,i
Cc1c(C(=O)NCC2CCCN(C)C2)cnn1-c1ncc2c(n1)-c1ccccc1CCC2 (stereo unspecified),.,.,.,.,.,i
Cc1ccc(NC(=O)Cn2c(=O)n(CC(=O)NCCc3ccccc3)c(=O)c3ccccc32)cc1C,-16%,-8,11%,.,2%,i
